# Reference: PMC8384837, “Expanding the binding specificity for RNA recognition by a PUF domain”
# Positions count from the first letter of the chain named.
# Experiments:
# Assay in all cases: yeast three-hybrid, YBZ-1, SC-Leu-His + 0.5 mM 3-AT, 4 days
# Settings in all cases: tags: N-Gal4 AD-HA kept; label: inside an RPR1-promoter hybrid RNA with tandem MS2 sites; ssRNA
# PUM1 PUF domain R5-RCC = PUM1 PUF domain R5-RCC (Homo sapiens, UniProt Q14671 828-1176, C1007R;R1008C;Q1011C)
# Summary of the method: (§1)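 Repeat regions from input (SC-Leu) and selection (SC-Leu-His + 0.5 mM 3-AT) plates were PCR-amplified and Illumina-sequenced after four days of growth. The cells were strain YBZ-1 with a LexA–MS2 coat fusion and a HIS3 reporter, co-expressing Pumilio-1 PUF domain libraries and matching RNA elements from a centromeric plasmid. The interaction score is the log change in variant frequency from input to selection, taken in log2 with a pseudocount of 1 for absent variants.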
# PUM1 PUF domain R5-RQG = PUM1 PUF domain R5-RQG (Homo sapiens, UniProt Q14671 828-1176, C1007R;R1008Q;Q1011G)
# Summary of the method: as §1
# PUM1 PUF domain R1-KIL = PUM1 PUF domain R1-KIL (Homo sapiens, UniProt Q14671 828-1176, S863K;R864I;Q867L)
# Summary of the method: as §1
# PUM1 PUF domain R6-HHS = biological target: T1, PUM1 PUF domain R6-HHS (Homo sapiens, UniProt Q14671 828-1176, N1043H;Y1044H;Q1047S)
# T1 sequence: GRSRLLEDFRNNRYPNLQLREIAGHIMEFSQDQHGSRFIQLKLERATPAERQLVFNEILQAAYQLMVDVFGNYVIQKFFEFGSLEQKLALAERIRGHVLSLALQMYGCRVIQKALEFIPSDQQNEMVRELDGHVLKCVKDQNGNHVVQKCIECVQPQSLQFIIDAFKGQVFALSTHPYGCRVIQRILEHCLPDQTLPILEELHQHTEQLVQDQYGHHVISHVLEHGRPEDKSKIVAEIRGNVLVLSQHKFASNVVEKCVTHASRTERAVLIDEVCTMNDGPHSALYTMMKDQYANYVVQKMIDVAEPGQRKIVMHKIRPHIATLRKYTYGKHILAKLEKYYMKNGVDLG
# Summary of the method: as §1
# PUM1 PUF domain R6-NFW = biological target: T2, PUM1 PUF domain R6-NFW (Homo sapiens, UniProt Q14671 828-1176, Y1044F;Q1047W)
# T2 sequence: T1 sequence with H216N, H217F, S220W
# Summary of the method: as §1
# PUM1 PUF domain R3-GFW = PUM1 PUF domain R3-GFW (Homo sapiens, UniProt Q14671 828-1176, C935G;R936F;Q939W)
# Summary of the method: as §1
# PUM1 PUF domain R8-HYN = PUM1 PUF domain R8-HYN (Homo sapiens, UniProt Q14671 828-1176, N1122H;Q1126N)
# Summary of the method: as §1
# PUM1 PUF domain R4-SNG = PUM1 PUF domain R4-SNG (Homo sapiens, UniProt Q14671 828-1176, N971S;H972N;Q975G)
# Summary of the method: as §1
# PUM1 PUF domain R4-TPS = PUM1 PUF domain R4-TPS (Homo sapiens, UniProt Q14671 828-1176, N971T;H972P;Q975S)
# Summary of the method: as §1
# PUM1 PUF domain R8-RWI = PUM1 PUF domain R8-RWI (Homo sapiens, UniProt Q14671 828-1176, N1122R;Y1123W;Q1126I)
# Summary of the method: as §1
sequence,measurement,setting,value
GGCUAGAACUAGUGGAUCCCCCGGCGCCCGGCGGCUCGAGCCCGGGUAAGUGUCAAUAGUCUGCAUGCCGCCGGGCGCCAUGCCUGCAGGUCGACUCUAGAAAACAUG,binding signal,PUM1 PUF domain R5-RCC,4.34 log2 enrichment (interaction score)
same,binding signal,PUM1 PUF domain R5-RQG,5.03 log2 enrichment (interaction score)
GGCUAGAACUAGUGGAUCCCCCGGCGCCCGGCGGCUCGAGCCCGGGUAAGUGUGAAUAGUCUGCAUGCCGCCGGGCGCCAUGCCUGCAGGUCGACUCUAGAAAACAUG,binding signal,PUM1 PUF domain R5-RQG,0.9 log2 enrichment (interaction score)
GGCUAGAACUAGUGGAUCCCCCGGCGCCCGGCGGCUCGAGCCCGGGUAAGUGUAAAUCGUCUGCAUGCCGCCGGGCGCCAUGCCUGCAGGUCGACUCUAGAAAACAUG,binding signal,PUM1 PUF domain R1-KIL,2.59 log2 enrichment (interaction score)
GGCUAGAACUAGUGGAUCCCCCGGCGCCCGGCGGCUCGAGCCCGGGUAAGUGUAAAUAGUCUGCAUGCCGCCGGGCGCCAUGCCUGCAGGUCGACUCUAGAAAACAUG,binding signal,PUM1 PUF domain R6-HHS,4.38 log2 enrichment (interaction score)
same,binding signal,PUM1 PUF domain R6-NFW,2.25 log2 enrichment (interaction score)
same,binding signal,PUM1 PUF domain R3-GFW,5.77 log2 enrichment (interaction score)
same,binding signal,PUM1 PUF domain R8-HYN,2.92 log2 enrichment (interaction score)
same,binding signal,PUM1 PUF domain R4-SNG,1.17 log2 enrichment (interaction score)
same,binding signal,PUM1 PUF domain R4-TPS,3 log2 enrichment (interaction score)
same,binding signal,PUM1 PUF domain R5-RQG,0.8 log2 enrichment (interaction score)
GGCUAGAACUAGUGGAUCCCCCGGCGCCCGGCGGCUCGAGCCCGGGUAAGUGUUAAUAGUCUGCAUGCCGCCGGGCGCCAUGCCUGCAGGUCGACUCUAGAAAACAUG,binding signal,PUM1 PUF domain R5-RQG,5 log2 enrichment (interaction score)
GGCUAGAACUAGUGGAUCCCCCGGCGCCCGGCGGCUCGAGCCCGGGUAAGUGUAUAUAGUCUGCAUGCCGCCGGGCGCCAUGCCUGCAGGUCGACUCUAGAAAACAUG,binding signal,PUM1 PUF domain R4-SNG,3.22 log2 enrichment (interaction score)
GGCUAGAACUAGUGGAUCCCCCGGCGCCCGGCGGCUCGAGCCCGGGUAAGCGUAAAUAGUCUGCAUGCCGCCGGGCGCCAUGCCUGCAGGUCGACUCUAGAAAACAUG,binding signal,PUM1 PUF domain R8-RWI,5.86 log2 enrichment (interaction score)
GGCUAGAACUAGUGGAUCCCCCGGCGCCCGGCGGCUCGAGCCCGGGUAAGUGUACAUAGUCUGCAUGCCGCCGGGCGCCAUGCCUGCAGGUCGACUCUAGAAAACAUG,binding signal,PUM1 PUF domain R4-TPS,4.18 log2 enrichment (interaction score)
